Experimental data from PubChem BioAssay AID1159580 (chemical genetic matrix, 2015).
Hit rate of the full screen: of about 5,500 compounds, about 2,000 (36%) were called active. Another 18% or so got no clear call; they are omitted. Rule as the data show it: active = normalized growth mostly below about 0.91 (no sharp cut-off); inconclusive = no clear call, values can overlap the other calls; inactive = mostly above about 0.92. Some of the results follow.

Assay: chemical genetic growth profiling, strain panel (AID 1159580);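 also: tested at 20 µM; growth read once vehicle control cultures reached saturation at 30 °C; 1 = growth at the plate median or of vehicle wells; lower values mean less growth of the strain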
Details: S. cerevisiae deletion strains, growth OD
[1] = locus YHR030C, strain SLT2, active compounds read low

Measured: normalized growth

NC(COCc1ccccc1)C(=O)O (stereo not drawn)
inactive: [1] 1.01 | locus YHR079C, strain IRE1, active compounds read low 1 | locus YJL095W, strain BCK1, active compounds read low 0.995 | locus YJR066W, strain TOR1, active compounds read low 0.891 | locus YLR113W, strain HOG1, active compounds read low 1.01 | locus YNL183C, strain NPR1, active compounds read low 0.904 | locus YOR231W, strain MKK1, active compounds read low 1.01 | locus YPL256C, strain CLN2, active compounds read low 0.999

O=C1NC2CC2N1C(=O)OCc1ccccc1 (stereo not drawn)
inactive: locus YAL013W, strain DEP1, active compounds read low 1 | locus YBR229C, strain ROT2, active compounds read low 1 | locus YDL101C, strain DUN1, active compounds read low 1.01 | locus YDR150W, strain NUM1, active compounds read low 1.02 | locus YEL061C, strain CIN8, active compounds read low 0.956 | locus YGR078C, strain PAC10, active compounds read low 1.01 | [1] 1.06 | locus YHR087W, strain rtc3, active compounds read low 0.969 | locus YJL187C, strain SWE1, active compounds read low 0.991 | locus YJR043C, strain POL32, active compounds read low 0.993 | locus YJR075W, strain HOC1, active compounds read low 1.01 | locus YLR039C, strain RIC1, active compounds read low 0.99 | locus YLR058C, strain SHM2 (second series), active compounds read low 0.995 | locus YLR085C, strain ARP6, active compounds read low 0.978 | locus YLR262C, strain YPT6, active compounds read low 1.02 | locus YML094W, strain GIM5, active compounds read low 0.992 | locus YMR219W, strain ESC1, active compounds read low 1 | locus YMR263W, strain SAP30, active compounds read low 0.978 | locus YNL153C, strain GIM3, active compounds read low 1.01 | locus YNL298W, strain CLA4 (second series), active compounds read low 0.954 | locus YNL322C, strain KRE1, active compounds read low 1 | locus YNR030W, strain Alg12, active compounds read low 0.988 | locus YPL055C, strain LGE1, active compounds read low 0.99 | locus YPL241C, strain CIN2, active compounds read low 1.01 | locus YPR135W, strain CTF4, active compounds read low 1.03
